KLF5 inh: kruppel-like factor 5 inhibition | DLD-1 KLF5 promoter-luciferase reporter, luminescence | inhibition, % at 5 µM | 290,000 compounds, 0.23% hits;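 active = inhibition above a per-plate limit of that plate's mean compound inhibition plus 3 SD, cut at about 60% in these data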;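 note: higher means less KLF5 promoter-driven luciferase light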
697 NFkB inh: inhibitors of the PMA/ionomycin-induced NF-kB reporter in 697 B cells; 697 B-cell NF-kB luciferase reporter, 16 h; 330,000 compounds, 0.33% hits; AID 435022; inhibition, % at 4 µM; in the data active = inhibition above about 35%
Gli-Sufu antag: antagonists of Gli-Sufu signaling; Sufu-KO-LIGHT fibroblasts, Gli luciferase reporter luminescence; inhibition, % at 5 µM; 340,000 compounds, 0.74% hits; AID 588413;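 active = inhibition above about 55%, limit read from the data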
aSyn 5UTR inh: MLPCN primary screen, SNCA 5' untranslated region; inhibition, % (tested at 7.5 µM); 300,000 compounds, 0.82% hits; AID 1813; alpha-synuclein 5'UTR reporter, inhibitor activity; in the data active = inhibition above about 60%; inconclusive = no clear call, values can overlap the other calls;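 note: H4 neuroglioblastoma cells stably carrying SNCA 5'UTR luciferase fusion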
Mdm2 MdmX PPI: inhibitors of human Mdm2/MdmX interaction; O15151+Q00987; SaOS-2 split-luciferase Mdm2/MdmX complementation, luminescence; inhibition, % at 8 µM; 330,000 compounds, 3% hits; AID 485346;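 active = inhibition of at least 50% at 8 µM in the primary screen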
Target sequence (O15151 whole entry, looked up): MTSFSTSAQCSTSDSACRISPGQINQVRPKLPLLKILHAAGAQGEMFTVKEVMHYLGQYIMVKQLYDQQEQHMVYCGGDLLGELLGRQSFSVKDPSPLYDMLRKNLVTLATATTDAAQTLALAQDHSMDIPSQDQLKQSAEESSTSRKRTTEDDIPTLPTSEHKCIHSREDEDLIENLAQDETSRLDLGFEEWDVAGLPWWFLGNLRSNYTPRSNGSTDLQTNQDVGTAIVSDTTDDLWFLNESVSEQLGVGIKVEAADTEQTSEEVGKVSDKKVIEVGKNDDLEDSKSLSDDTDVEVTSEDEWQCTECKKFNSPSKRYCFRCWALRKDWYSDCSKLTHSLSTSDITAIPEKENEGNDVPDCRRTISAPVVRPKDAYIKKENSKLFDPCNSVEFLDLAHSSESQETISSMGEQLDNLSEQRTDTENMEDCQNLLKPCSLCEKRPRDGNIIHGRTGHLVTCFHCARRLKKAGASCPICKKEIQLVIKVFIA
Target sequence (Q00987 whole entry, looked up): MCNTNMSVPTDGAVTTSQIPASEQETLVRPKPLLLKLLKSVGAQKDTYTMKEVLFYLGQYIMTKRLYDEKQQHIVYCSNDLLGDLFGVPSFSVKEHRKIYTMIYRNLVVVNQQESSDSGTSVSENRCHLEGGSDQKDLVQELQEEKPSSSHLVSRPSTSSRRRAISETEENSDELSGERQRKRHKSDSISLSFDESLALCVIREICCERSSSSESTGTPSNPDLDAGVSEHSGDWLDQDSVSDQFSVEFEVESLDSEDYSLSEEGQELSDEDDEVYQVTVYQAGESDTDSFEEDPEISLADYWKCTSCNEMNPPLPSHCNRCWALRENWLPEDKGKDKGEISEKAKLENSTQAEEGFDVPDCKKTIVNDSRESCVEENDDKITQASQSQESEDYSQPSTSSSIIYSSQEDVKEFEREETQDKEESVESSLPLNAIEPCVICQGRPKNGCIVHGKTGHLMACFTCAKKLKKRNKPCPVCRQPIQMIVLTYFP
Jurkat NFkB inh: inhibitors of the PMA/ionomycin-induced NF-kB reporter in Jurkat cells. PMA/ionomycin-induced NF-kB luciferase reporter, luminescence. inhibition, % at 4 µM. 330,000 compounds, 0.53% hits. AID 435003; in the data active = inhibition above about 50%
KLF5 inh confirm: confirmation of KLF5 inhibitors | shares compounds with KLF5 inh | DLD-1 KLF5 promoter firefly luciferase reporter, luminescence | inhibition, % at 4 µM | 610 compounds, 79% hits;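 active = inhibition above a set limit taken from the earlier primary screen, cut at about 63% in these data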
IEC-6 tox trip: kills rat IEC-6 cells in KLF5 counter-screen; shares compounds with KLF5 inh; IEC-6 rat intestinal cells, viability luminescence; inhibition, % at 4 µM; 610 compounds, 56% hits; in the data active = inhibition above about 23%;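 note: cells exposed to compounds for 48 hours before viability read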
Each line names hits and unclear results; the compound was inactive in the other large screens (follow-up assays come after a bar, where shown). This is a sample that favours compounds with a hit; in the whole collection about 4.1% have one here.

Oc1c(C(Nc2nccs2)c2ccc(C(F)(F)F)cc2)ccc2cccnc12 (stereo not given)	KLF5 inh 62 (no result: 697 NFkB inh, Mdm2 MdmX PPI, Jurkat NFkB inh) | KLF5 inh confirm 84 | IEC-6 tox trip 57
CN1CCN(Cc2cccc3ncccc23)CC1CCO (stereo not given)	none
N#CC(C#N)=C(Nc1ccc(F)cc1)SCc1cccc(Br)c1	KLF5 inh 65, Gli-Sufu antag 64, aSyn 5UTR inh inconclusive (no result: 697 NFkB inh, Mdm2 MdmX PPI, Jurkat NFkB inh) | KLF5 inh confirm 68 | IEC-6 tox trip 28
CCC(=O)NC(c1ccc(OC)c(OC)c1)c1cc(Cl)c2cccnc2c1O (stereo not given)	KLF5 inh 68, aSyn 5UTR inh 111 (no result: 697 NFkB inh, Mdm2 MdmX PPI, Jurkat NFkB inh) | KLF5 inh confirm 87 | IEC-6 tox trip 30
CNS(=O)(=O)c1cnccc1N1CCN(c2cccc(C(F)(F)F)c2)CC1	none
FC(F)Sc1ccc(NC(=S)NCc2ccccc2)cc1	none
COCCN(Cc1nnc(-c2cccs2)o1)C(=O)CN1C(=O)NC2(CCCCC2)C1=O	none (no result: KLF5 inh, aSyn 5UTR inh)
CS(=O)(=O)c1ccc(Cl)c(NC(=O)CCCc2nc3ccccc3c(=O)[nH]2)c1	none (no result: KLF5 inh)
COc1ccc(/C=C/c2nc3ccccc3n2C)cc1	KLF5 inh 68, aSyn 5UTR inh 109 | KLF5 inh confirm 96 | IEC-6 tox trip 34
O=S(=O)(Nc1cc(Sc2ncn[nH]2)c(O)c2ccccc12)c1ccccc1	KLF5 inh 68 (no result: aSyn 5UTR inh) | KLF5 inh confirm inactive | IEC-6 tox trip inactive
Cc1cc(C)c2nc(NC(=O)c3ccc(OCC4CCCO4)cc3)sc2c1 (stereo not given)	KLF5 inh 97 | KLF5 inh confirm 99 | IEC-6 tox trip inactive
CCCNC(=O)Cn1cnc([N+](=O)[O-])n1	none
O=[N+]([O-])c1ccc(O)c(/C=N/Nc2ccccn2)c1	KLF5 inh 65, Gli-Sufu antag 72, aSyn 5UTR inh 95 (no result: 697 NFkB inh, Mdm2 MdmX PPI, Jurkat NFkB inh) | KLF5 inh confirm inactive | IEC-6 tox trip 54
Oc1c(Br)cc(Br)cc1/C=N/Nc1ccc(Cl)nn1	KLF5 inh 102, Gli-Sufu antag 90, aSyn 5UTR inh 97 (no result: 697 NFkB inh, Mdm2 MdmX PPI, Jurkat NFkB inh) | KLF5 inh confirm inactive | IEC-6 tox trip inactive
CCNC(=S)NNC(=O)c1cc(-c2ccc(OCC)cc2)nc2ccccc12	KLF5 inh 81 | KLF5 inh confirm 79 | IEC-6 tox trip inactive
Oc1ccc(-c2nc(-c3ccc(O)c(O)c3)cs2)cc1	KLF5 inh 69 | KLF5 inh confirm inactive | IEC-6 tox trip inactive
CC12CCC(C(=O)N(NC(=O)c3cc(Cl)ccc3O)C1=O)C2(C)C (stereo not given)	none
O=C1C(=O)N(CCS(=O)(=O)c2ccccc2)c2ccccc21	none
Cc1ccc2nc(NC(=O)c3ccc(OCC4CCCO4)cc3)sc2c1 (stereo not given)	KLF5 inh 68 | KLF5 inh confirm inactive | IEC-6 tox trip inactive
Cc1cccc(NC(=S)NC(=O)/C=C/c2ccco2)c1	KLF5 inh 74 | KLF5 inh confirm inactive | IEC-6 tox trip 29
Cn1c(-c2nnn(-c3ccc(F)cc3)n2)cc2ccccc21	none (no result: Gli-Sufu antag)
COc1cc(C(=O)c2cocc2C(=O)c2ccc3c(c2)OCO3)cc(OC)c1OC	KLF5 inh 63, aSyn 5UTR inh 67 (no result: 697 NFkB inh, Mdm2 MdmX PPI, Jurkat NFkB inh) | KLF5 inh confirm 76 | IEC-6 tox trip 54
Cc1ccsc1/C=N/Nc1ccc(C(=O)O)cc1	KLF5 inh 63, aSyn 5UTR inh 64 | KLF5 inh confirm inactive | IEC-6 tox trip inactive
CCN1/C(=C/c2sc(-c3ccccc3C)c[n+]2C)Sc2ccccc21	KLF5 inh 63, Gli-Sufu antag 90, aSyn 5UTR inh 94 (no result: 697 NFkB inh, Mdm2 MdmX PPI, Jurkat NFkB inh) | KLF5 inh confirm inactive | IEC-6 tox trip inactive
CN(C)S(=O)(=O)c1ccc(S(=O)(=O)NCc2ccc3c(c2)OCO3)cc1	none
CC1(CO)COC(c2ccccc2)=N1 (stereo not given)	none
CC(C)(C)c1nc2sc3c(c2c(=O)o1)CCCC3	KLF5 inh 69 | KLF5 inh confirm inactive | IEC-6 tox trip inactive
CSCC[C@H](NC(=O)c1cccc(S(=O)(=O)N2CCN(C)CC2)c1)c1nc2ccccc2[nH]1	none (no result: KLF5 inh, aSyn 5UTR inh)
O=C(Nc1ccccc1)c1cc([N+](=O)[O-])ccc1Cl	none (no result: KLF5 inh)
Cc1c(/C(O)=C2/C(=O)C(=O)N(CCN3CCOCC3)C2c2ccccn2)cnn1-c1ccccc1 (stereo not given)	KLF5 inh 69 | KLF5 inh confirm inactive | IEC-6 tox trip inactive
CCOC(=O)c1sc(NC(=O)c2cc3ccccc3o2)nc1C	KLF5 inh 82 | KLF5 inh confirm 62 | IEC-6 tox trip inactive
COc1ccccc1N1CCN(c2nc(C)nc3c2oc2ccccc23)CC1	KLF5 inh 67, aSyn 5UTR inh 90 (no result: 697 NFkB inh, Mdm2 MdmX PPI, Jurkat NFkB inh) | KLF5 inh confirm 79 | IEC-6 tox trip 64
COc1ccc(OC)c(Nc2nc(=O)c3cccnc3s2)c1	KLF5 inh 75 (no result: 697 NFkB inh, aSyn 5UTR inh, Mdm2 MdmX PPI, Jurkat NFkB inh) | KLF5 inh confirm 65 | IEC-6 tox trip inactive
CC(C)(C)c1ccc(C(=O)Nc2sc3c(c2C(=O)O)CCC3)cc1	KLF5 inh 78, aSyn 5UTR inh 95 | KLF5 inh confirm 75 | IEC-6 tox trip inactive
CNC1=C(N(C(C)=O)c2ccc(Br)cc2)C(=O)c2ccccc2C1=O	KLF5 inh 97, Gli-Sufu antag 94, aSyn 5UTR inh 111 (no result: 697 NFkB inh, Mdm2 MdmX PPI, Jurkat NFkB inh) | KLF5 inh confirm 94 | IEC-6 tox trip inactive
COc1ccc2nc(NC(=O)c3ccc(NC(=O)C4CCCO4)cc3)sc2c1 (stereo not given)	none
Oc1c(Cl)cc(CN2CCCCC2)c2cccnc12	KLF5 inh 98 (no result: Gli-Sufu antag) | KLF5 inh confirm 92 | IEC-6 tox trip inactive
C=CCn1c(=S)sc2c(=O)[nH]cnc21	none
O=C1[C@@H]2Cc3c([nH]c4ccccc34)C(c3ccc([N+](=O)[O-])cc3)N2C(=O)CN1C1CC1 (stereo not given in full)	KLF5 inh 69 | KLF5 inh confirm 75 | IEC-6 tox trip 45
CCc1ccc(NC(=O)c2cnn3ccccc23)cc1	KLF5 inh 87, aSyn 5UTR inh 78 | KLF5 inh confirm 82 | IEC-6 tox trip inactive
COc1cc(CNc2ccc(S(N)(=O)=O)cc2)ccc1OCC(=O)NC1CCCCC1	KLF5 inh 75 | KLF5 inh confirm inactive | IEC-6 tox trip inactive
CCOC(=O)c1sc(NC(=O)c2ccc3ncsc3c2)nc1C	KLF5 inh 94 | KLF5 inh confirm 75 | IEC-6 tox trip inactive
CC(C)c1c(C(=O)N/N=C/c2ccc(OCc3ccccc3)cc2)nnn1-c1nonc1N	none
Cc1nc(CN2CCCCC2)cc(=O)[nH]1	none
COc1ccccc1NC(=O)NCCCCc1ccccc1	none
O=C(O)c1ccc(N=N/C(=N\Nc2ccc(C(=O)O)cc2)c2ccccc2)cc1	none (no result: KLF5 inh)
CC(C)C(NS(=O)(=O)c1cccc(C(F)(F)F)c1)C(=O)O (stereo not given)	none
COc1ccc(OC(=O)N2CCOCC2)cc1	none

Screening data from PubChem BioAssay.
